Test systems include RPMI-8226 leukemia; OVCAR-8 ovarian; OVCAR-5 ovarian; OVCAR-4 ovarian; SK-OV-3 ovarian; IGROV1 ovarian; OVCAR-3 ovarian; NCI/ADR-RES ovarian; T-47D breast; BT-549 breast; MDA-MB-435 melanoma; SW-620 colon; MCF7 breast; HCT-116 colon; HCC-2998 colon; KM12 colon; HS 578T breast.
What all share (assay): NCI-60 one-dose screen, 48 h (100 = growth as untreated, 0 = no growth, -100 = all killed)
What all share (conditions): 10 µM unless noted

Drawing on PubChem BioAssay (NCI), this text covers growth for nine compounds.

Structures are written as SMILES. The panel holds about 83,000 compounds, 20% with a hit somewhere; the sample as a whole holds those more often.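 Results are percent growth after 48 hours of single-concentration exposure. 100 means growth as in untreated cells, lower positive values show inhibition; negative values down to -100 show cell death.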 Values without a mark were called inactive. Activity calls are given as the source filed them. How the source made its calls: active means growth percent below 10; inactive means the rest.

Turning to `COc1cc(-c2cc(-c3ccc(Nc4nc(Nc5ccccc5)nc(Nc5ccc(Cl)cc5)n4)cc3)nc(N)n2)cc(OC)c1OC`, the growth in the test on RPMI-8226 leukemia is 40.1%; in the test with OVCAR-8 ovarian, 60.1%; in the test on OVCAR-5 ovarian it was 70%; in the test on OVCAR-4 ovarian it was 49.9%; with SK-OV-3 ovarian it was 113%; in the test with IGROV1 ovarian it was 39.2%. Also, the growth in the test with OVCAR-3 ovarian was 63.8%; with NCI/ADR-RES ovarian, 50.9%; in the test with T-47D breast it was 38.4%; with BT-549 breast, 71.1%; in the test on MDA-MB-435 melanoma, 63.5%; in the test with SW-620 colon it was 87.2%. In addition, the growth with MCF7 breast was 35.5%; in the test with HCT-116 colon, 34.9%; in the test on HCC-2998 colon it was 58.2%; in the test on KM12 colon, 52.4%.

For `CS(=O)(=O)c1ccc(-c2nc3cc(Cl)ccc3n2CC(=O)N/N=C/c2ccc(Cl)cc2)cc1`, the growth in the test on RPMI-8226 leukemia was -17.2% (active); with OVCAR-8 ovarian, 43.6%; with OVCAR-5 ovarian, 77.4%; with OVCAR-4 ovarian, 60.1%; in the test with SK-OV-3 ovarian it was 65.8%; in the test on IGROV1 ovarian, 55.6%. Besides, the growth with OVCAR-3 ovarian is 46.5%; in the test on HS 578T breast it was 19.2%; with NCI/ADR-RES ovarian, 92.8%; in the test with BT-549 breast, 41.8%; in the test on MDA-MB-435 melanoma, 73.7%; with SW-620 colon it was 75%. The growth is 37.4% with MCF7 breast, 42.1% in the test with HCT-116 colon, 73.5% in the test on HCC-2998 colon and 41% with KM12 colon.

Take `CN1CCN(C(=O)[C@]23CCC(C)(C)C[C@@H]2C2=CC[C@@H]4[C@@]5(C)Cc6c([nH]c7ccccc67)C(C)(C)[C@@H]5CC[C@@]4(C)[C@]2(C)CC3)CC1`: the growth is 71.6% in the test with RPMI-8226 leukemia; 79.6% in the test with OVCAR-8 ovarian; 79.8% with OVCAR-5 ovarian; 72% with OVCAR-4 ovarian; 76.8% in the test with SK-OV-3 ovarian; 84.4% in the test on IGROV1 ovarian. In addition, the growth in the test on OVCAR-3 ovarian is 78.3%; in the test with HS 578T breast, 73.2%; in the test on NCI/ADR-RES ovarian it was 89.9%; in the test with BT-549 breast, 97%; in the test on MDA-MB-435 melanoma it was 84.6%; in the test on MCF7 breast, 69.9%. The growth was 70.7% in the test on HCT-116 colon, 99.4% with HCC-2998 colon and 76.3% in the test on KM12 colon.

Regarding `C=C(C)[C@@H]1CC[C@]2(CNCCO)CC[C@]3(C)[C@H](CC[C@@H]4[C@@]5(C)CCC(N)[C@@](C)(CO)[C@@H]5CC[C@]43C)[C@@H]12` (some centres undefined), the growth was -45.1% (active) in the test on RPMI-8226 leukemia; 10.7% with OVCAR-8 ovarian; 63.8% in the test with OVCAR-5 ovarian; 46.2% in the test with OVCAR-4 ovarian; 75% with SK-OV-3 ovarian; 61.6% with IGROV1 ovarian. Also, the growth is -43.4% (active) with OVCAR-3 ovarian; 60.9% in the test on HS 578T breast; 83% in the test on NCI/ADR-RES ovarian; 68.6% in the test on BT-549 breast; -75.7% (active) in the test on MDA-MB-435 melanoma; -60.2% (active) in the test with SW-620 colon. In addition, the growth in the test with MCF7 breast was -54.2% (active); with HCT-116 colon it was -90.2% (active); in the test on HCC-2998 colon, -8.22% (active); in the test with KM12 colon, -2.9% (active).

Turning to `O=c1[nH]c(=O)n(C2CC(O)C(CO)O2)cc1CO` (centres undefined), the growth in the test with RPMI-8226 leukemia is 98.9%; in the test with OVCAR-8 ovarian, 99.9%; in the test with OVCAR-5 ovarian, 29.7%; with OVCAR-4 ovarian, 107%; in the test on SK-OV-3 ovarian it was 107%; in the test with IGROV1 ovarian, 124%. The growth with OVCAR-3 ovarian is 113%; in the test on NCI/ADR-RES ovarian, 4.34% (active); in the test with T-47D breast it was 87.7%; in the test with BT-549 breast, 82.1%; in the test on MDA-MB-435 melanoma it was 99%; in the test with SW-620 colon, 96.6%. The values for the growth with MCF7 breast, with HCT-116 colon and in the test with KM12 colon were 65.4%, 91.4% and 103%, respectively.

For `O=C(C[C@@]1(O)C(=O)Nc2c(Cl)ccc(Cl)c21)c1ccc(C2CC2)cc1`, the growth with RPMI-8226 leukemia is 23.4%; in the test with OVCAR-8 ovarian, 29.7%; in the test on OVCAR-5 ovarian, 33.4%; in the test with OVCAR-4 ovarian, 54.3%; in the test with SK-OV-3 ovarian it was 38.6%; with IGROV1 ovarian, 22.9%. Further, the growth in the test with OVCAR-3 ovarian was -11.9% (active); in the test with NCI/ADR-RES ovarian, 5.4% (active); in the test with T-47D breast it was 40.5%; in the test with MDA-MB-435 melanoma, -48% (active); in the test with SW-620 colon it was 19.4%; in the test on MCF7 breast it was 16.5%. Moreover, the growth was 9.4% (active) in the test with HCC-2998 colon and 24.7% in the test on KM12 colon.

As to `N#Cc1cccc(-c2nc3ccccn3c2NCCN2CCOCC2)c1`, the growth was 90.4% with RPMI-8226 leukemia; 90.7% in the test on OVCAR-8 ovarian; 94.4% in the test with OVCAR-5 ovarian; 30% in the test on OVCAR-4 ovarian; 86.3% with SK-OV-3 ovarian; 97.8% with IGROV1 ovarian. Also, the growth with OVCAR-3 ovarian is 96.9%; in the test on HS 578T breast, 96.2%; with NCI/ADR-RES ovarian it was 98.2%; in the test on BT-549 breast, 93.3%; in the test on MDA-MB-435 melanoma, 102%; with SW-620 colon, 95.5%. Further, the growth with MCF7 breast is 90.4%; with HCT-116 colon it was 89.9%; with HCC-2998 colon it was 96.1%; with KM12 colon it was 88.6%.

On to `CN(CCCCCCCCNc1ccnc2ccccc12)Cc1ccc(-c2ccc(-c3ccc(C#N)cc3)s2)cc1`, for which the growth was -44.4% (active) in the test on RPMI-8226 leukemia; -52.5% (active) with OVCAR-8 ovarian; -40.6% (active) in the test on OVCAR-5 ovarian; -57.9% (active) with OVCAR-4 ovarian; -72.6% (active) in the test with SK-OV-3 ovarian; -86.4% (active) with IGROV1 ovarian. The growth in the test with OVCAR-3 ovarian is -79.1% (active); in the test on HS 578T breast, -36.6% (active); with T-47D breast it was -33.6% (active); with BT-549 breast it was -30.1% (active); in the test with MDA-MB-435 melanoma it was -91.6% (active); with SW-620 colon it was -76.3% (active). The growth was -76.5% (active) in the test with MCF7 breast, -86.5% (active) in the test with HCT-116 colon, -89.6% (active) in the test on HCC-2998 colon and -68.6% (active) with KM12 colon.

As for `CCOC(=O)C(=CNc1ccccc1[N+](=O)[O-])C(=O)OCC`, the growth in the test with RPMI-8226 leukemia is 92.6%; in the test on OVCAR-8 ovarian, 101%; with OVCAR-5 ovarian, 96.4%; in the test with OVCAR-4 ovarian, 110%; with SK-OV-3 ovarian it was 110%; in the test on IGROV1 ovarian, 107%. Further, the growth in the test on OVCAR-3 ovarian is 105%; in the test with HS 578T breast, 98.6%; in the test with T-47D breast it was 90%; in the test on BT-549 breast, 103%; in the test on MDA-MB-435 melanoma it was 111%; in the test on MCF7 breast, 92.9%. The results for the growth in the test on HCT-116 colon, with HCC-2998 colon and in the test on KM12 colon were 100%, 96.1% and 106%, respectively.
